According to PubChem BioAssay AID1159506 (National Center for Advancing Translational Sciences (NCATS), 2015):
In all, about 59,000 sequences were measured (the read-out: median about -0.00055, lowest 2% from about -2 on). Shown is part of a subset that was picked to be rich in the lowest values.

Test: Identification of proteins required for the processing of the EWS-FLI1 nascent transcript;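 also: robust z of luciferase light less the median z of siRNAs with the same seed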
Settings: TC32 Ewing sarcoma NR0B1-luc vs CMV-luc (EWS-FLI1 target promoter against control promoter), 48 h; screened at 20 nM (by protocol)
Procedure, shortened: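 TC32 Ewing sarcoma cells carrying NR0B1-promoter or CMV-promoter luciferase reporters were reverse-transfected with single siRNAs at 20 nM, three per gene genome-wide. Luminescence was read after 48 h and normalized to non-targeting controls.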

Sequence | seed-corrected z-score
AAACCUAUUCCUUCCAUUU against ARL6IP5 | 0.0394
AUAGGAAGAACUCUGUUUG against SCHIP1 | -2.03
UCUCCAAGAAGUUCACUGG against SOX6 | 0.406
UCAUCUACGAUAUUCAUGA against ADAMTS14 | -0.269
UACUCUUCCAACGACAGGC against UQCC2 | 0.919
UAUUUCACGUCGAUAGAGC against TMEM106B | -2.63
UAGUCGAACACCAAGAGGG against CDH3 | -0.271
UAUGUAUCUACCCAUCCGC against ATG3 | -1.27
UAUCCUUCAACCAUUCUGG against DYX1C1 | 0.0057
UCCAGUUCUCCGGUGAUCU against SYNE3 | 0.481
UACACUUUCAAAAUCUCUC against ZNF845 | 0.844
AACUGAAAUAGAAGUAUCC against TMED6 | -0.476
UGAAGGAUUUGUGACAUAC against ZFP28 | -0.0712
UAUUCAGCAUUCUCUAUCU against DDAH2 | -0.379
AAGGUUGCUCGUUCUAUGG against CASP5 | -2.33
UUCUUUCUGAGUCUGGUUA against RPL35 | -3.01
UAUGUGACGAGGGUCAUGC against THBS1 | -2.07
UUAACGUCCACCACCAGAG against TYMP | -0.582
UGAACAUACAUCUUGAAUC against SRP19 | 0.739
UCUGUGAGCAGUUUCCACU against SOX21 | -2.74
AAAGUGACUAUUGUCAGGU against OR5M10 | -0.162
GACAUGGCAGUGAGCUUCC against CBX2 | -0.4
AGGAAUACAAGUCAUAUGC against TFB2M | 0.916

Sequence | seed-corrected z-score
UUCGAUAGAAUUUGAAAGC against SUGP2 | -2.02
UCAUAGUUUAGUUCUCGAG against BBS9 | 0.745
AAACUUCACUGUUACUUGG against LYSMD1 | -0.262
AUAACUACAGCAUCAGAGG against WDR60 | 0.989
UCAAACACGAUGGAGGUCC against SLC29A4 | -0.131
UACAGAUCCGCGAUGUACU against RCN3 | 0.823
AUAGUAAUGCCGGAACAGC against GPR108 | -2.74
UUGCCGUAUAGGUAGUUUG against NPTX2 | -0.552
UCAAGCUUCACUUUCUUCC against DNAJC17 | 1.06
AAUCUAACUGCAUUCGUUG against RSBN1L | 0.409
UCCUCCUUGUCCAUGAUGC against CDC42EP4 | 0.732
UAAGGUCCCAGAAAGGCCU against ZP4 | 0.208
UCCAAGGUCAGUGUGAUCC against ZDHHC23 | 0.574
UUCUUUAGCAACAUCACAG against CBR4 | 0.335
UGAGGAACCAGUUCCAAGG against TMEM60 | -0.737
UUGGGUGCGAUCUGCAGAC against LINC00304 | -0.536
UAGGUGAUAUCUCUCCGCC against TGM4 | -0.284
AAACCAAACAAGGAUACCU against C20orf173 | 2.47
UUCGGUGUCAAUAACUGUG against BCAS3 | -1.77
UUGAUUUCCACGUUGCAUC against SLC10A2 | -2.5
UUCACGACGAUGAUUCCCU against DYNLRB1 | -0.1
AUAGAUAUGUUCACAAGUG against UNC119B | 0.327
UUUCUUAGAUGAGACAUUG against EBLN2 | -12.2

Sequence | seed-corrected z-score
UAUCUAAUUGAUGACAUGC against ETAA1 | 0.0808
UAAAUGGCCGUGAUCAAUC against PRDM16 | -0.168
UAAAGGGAACGAAACACCC against HSPA1B | 1.45
UUCGAUUGAAAGAAGGCCU against MYOZ1 | -0.336
AACUGUCAAUGGUUGAAGC against FCGR2A | -0.901
UCUGAAACAAUCCUCACUC against LINC00598 | -0.139
UUUCAUAGUAAUCGUAGAC against LOC728715 | 0.493
UCAGCACACUGUCAGGUAC against USB1 | 0.878
AAGUUCAUAAGAUUCCAUG against MGP | 0.212
UAGGAUUAAAUUAAUCCUC against GNE | -0.0404
UUUGAUUCUACUUCAAAAC against CBX3P2 | 0.167
AGUAUAACCAGUGGGAGGC against EWSR1 | -5.73
AAAAGGUAAACAGUGCUGG against HCAR1 | -2.61
UUCUGUUCUACCUCGCUUC against WDR60 | -1.36
UAUGCUUGCAGUCCACUGG against DYNLT3 | 1.02
AAUAGCUGCAUAACUGUCU against CLTA | -3.36
UCCGAGAUGAGGUAUUAGG against PPIP5K2 | 0.207
UGAUUGGUUACUGCCCAGG against TAS2R20 | -4.87
UGAGUUUCAGGUUCUCCGG against CAB39L | -2.64
UCCGGUUUAUAUUUGGUGC against EPSTI1 | -0.285
UUGUAAGCUGGAUCGAUCC against ACACB | 0.0997
AUAGAAAACACCAAGAUUA against TMEM63A | 0.279
UUCUGGUUUGUUUUCAGGC against BAG3 | -2.98

Sequence | seed-corrected z-score
UAUCUAACUUCUGUCCCGC against HCCS | 0.00186
ACACUCAAAAUUACCAGCU against LEMD2 | -1.09
AAACUUAGUAGAGUUGUCC against LOC342541 | 0.528
UAAUCUUCAUACGCAGUGC against HNRNPR | 0.713
ACAGUUGCAACUUCCAUGC against KCND2 | -2.77
UUUGAUAGAGGUGCGGACG against OR6F1 | -0.169
UCGUUUACAAACAUGAGUC against MPDZ | 0.35
UAUGCUCCUCCCGACAAGU against HMGB1P1 | 0.175
UUCGAUAGAGAACAAGUCG against FBXL4 | -1.24
UUGGUAUCAAGGUCUACAC against DENND4B | -0.319
UUCAGGGUAAGGUGGAUGG against UBD | 0.588
UCUGUGGUGAUGAACACUC against OR5J2 | -1.13
UCCAGUUGUAUGUAAGGGC against ZDHHC6 | -1.09
UUAGAGUCCAGAUUCAGGA against ST3GAL3 | 0.675
UCAAGGAUAAGAGAGAUUG against RORC | 0.034
UGAGAGUUCAUAGCGUAUC against RCE1 | -0.494
UUUGUUGGUAGCGAUGCAC against MYPN | -2.09
AAGAGAUCCAGCUUCCUGC against SPEG | -0.187
UAAAGGGUUGUGGGAAAUG against LRRC30 | -1.26
UCUGUCUAAAUAACUUAUU against NAT8L | -0.913
AUCAAUUUGUCCUCCAUCC against RNPS1P1 | -0.331
UUGGAAACUACAGAUGAGA against WDR82 | -2.39
CAAGUCAUGCCAGCACUGG against LOC645852 | 0.383

Sequence | seed-corrected z-score
UCUGAUUCCGCUUCUGAGC against SIGLEC10 | 0.63
UUCGAUAGUAACAAAGUUC against PCDH9 | -2.03
UACCUUUUAUCCUGGGUUG against LOC285423 | -2.09
AGUGUCUCUACUCAGGUUC against CSF2 | 1.91
AUUGAUGUCAAUCACAUGC against PCDHGA3 | -0.895
UUGCAUGCAAUGGUGAGGC against S100A10 | -1.4
UCAGGUAGAACACUUUGCU against YWHAG | 0.113
AAAUCCACAAUCCAGGGAG against SPATA31E2P | 0.176
UUCAGGGCGAGGUAAUCCU against HLA-G | -0.165
AGCGUAGUCAGUGUAGACC against DNAH2 | 0.323
AUAGGUGCAAGGCUUGUGC against C1orf56 | -2.01
AACUUGAGGAGGGUAAGUG against SERPINF2 | -2.44
UUUUUCUGAACUCUCGUCU against C1orf174 | -1.93
UCAUGGGUCACGUCAGCUG against SLC2A1 | -0.895
UUACUAGAAUCCUCAAUUG against OXR1 | -0.746
UGAUGUUCAGCAUCUUCUC against UBTF | -0.484
AAAGUUCUCAGGGUAGUGG against TOP3B | -0.163
UCAUGUAAAACUCUCGGCC against PARS2 | -0.0062
AUCUUGGUCACUGGAGGCG against SFRP5 | -3.64
UUCCCGUGAACCGUUGAUC against PNLIPRP3 | 0.389
AAUGAUCACACCUAAGCCC against USH2A | -3.89
AUCUGGACCACUAUUUCUU against RSPH9 | 0.909
UCCGUGCACAUCUUAUAGG against HMG20B | 0.0817

Sequence | seed-corrected z-score
AUGGUUCAAACAUAGGAUG against WNK1 | -2.09
AACUCUAUCUUGUAAAGGC against ZKSCAN3 | 0.0258
UCUUCGGUCAUGAAUGAGG against TAT | -0.586
UAGACGAUAAGACUCUUUC against NCOA7 | -0.339
UUCUCGUUGAUGCGGCUCC against ASB1 | -2.16
UUCUCUUCAACCCACUUGG against JAKMIP1 | -2.7
UCAUCUACCUGUAUUACCU against CDCA8 | -0.479
UUGAAGACCAGGUAUUCCC against AGBL4 | -0.596
UAUGUCUUCACGCAGCCGC against PI4KAP2 | -1.12
UUAAUUCUCGGAUGUGCUC against ANXA11 | 0.143
AAUGAGAUAAUGUUGGUCA against SNX29P1 | -1.77
UUCCUUAGCAGGUAUCGCG against PDZD7 | 0.373
UUAGAUCUUGAAAGAGUUC against ETV1 | -0.0727
UAAAGGGAAAUUUCCACCA against CDH16 | 0.815
UUUUCCUUAAUUAACGGCA against DTYMK | -0.22
AUGUGGACAGCGUAGCUCC against FUT4 | -0.421
UCUUGGAGUUCCGUCUUUG against FGF20 | -0.184
UUCUCAAUGAUAUUAUGGG against SREBF2 | -0.569
